Screening results deposited in PubChem BioAssay by National Center for Advancing Translational Sciences (NCATS).
D2 ag-1 = agonists of human D2 dopamine receptor (beta-arrestin) | P14416 | DiscoveRx PathHunter D2 beta-arrestin, luminescence, 90 min; 100% = 57 uM dopamine signal | activation, % (test concentration not listed) | hit rate 0.084% among 360,000 | AID 624465; in the data active = activation above about 40%
Target sequence (P14416 whole entry, looked up): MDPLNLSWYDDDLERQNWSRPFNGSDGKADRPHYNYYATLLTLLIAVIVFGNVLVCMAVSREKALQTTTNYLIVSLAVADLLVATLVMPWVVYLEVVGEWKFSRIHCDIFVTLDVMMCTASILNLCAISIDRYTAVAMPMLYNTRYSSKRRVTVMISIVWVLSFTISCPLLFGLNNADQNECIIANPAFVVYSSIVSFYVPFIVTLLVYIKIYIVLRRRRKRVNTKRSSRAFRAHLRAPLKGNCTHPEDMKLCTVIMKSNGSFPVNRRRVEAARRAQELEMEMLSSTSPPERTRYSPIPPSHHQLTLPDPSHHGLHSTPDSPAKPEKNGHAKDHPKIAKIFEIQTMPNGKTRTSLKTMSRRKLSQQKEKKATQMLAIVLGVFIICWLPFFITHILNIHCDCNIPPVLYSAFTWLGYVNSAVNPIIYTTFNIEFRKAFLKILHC
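Agonist mode: compounds alone added to overnight-plated D2 PathHunter cells for 90 min at 37 C, with 57 uM final dopamine (EC100) defining full response. Beta-arrestin recruitment detected by chemiluminescent reagent, read after 1 h at ambient temperature.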
D2 PAM-1 = potentiates the human D2 dopamine receptor allosterically; P14416; DiscoveRx D2 beta-arrestin cells, luminescence, 90 min; 100% = 57 uM dopamine signal; potentiation, % (no concentration beside the values); hit rate 0.23% among 360,000; AID 624464; in the data active = potentiation above about 50%
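PathHunter beta-arrestin assay in DiscoveRx D2 cells. Compounds were added with an EC20 of dopamine (50 nM final) for 90 min at 37 deg C. Luminescence was read 1 h after detection reagent, with 57 uM dopamine as the EC100 control.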
D2 ag-2 = activates the human D2 dopamine receptor; activation, % at 2 µM; hit rate 0.53% among 340,000; P14416; HEK293 T-REx D2 cells, calcium flux agonist mode;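 active = activation over 3 SD above normal in the single-dose calcium agonist read, cut at about 30% in these data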; also: 0% is about no effect
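Calcium-flux readout, 1 cycle/sec over 180 s following compound pin transfer, in inducible HEK293 Trex D2 cells (force-coupled); dopamine controls included. Positive calcium responses during this window marked compounds as potential agonists.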
LDHA block = blocks human lactate dehydrogenase A | purified LDHA, NADH/diaphorase-resazurin fluorescence; stronger effect = lower value | P00338 | hit rate 0.15% among 480,000 | activity change, % (values are at about 110 or 230 µM); in the data active = activity change below about -30%;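 also: plate controls were DMSO wells for no effect and wells without enzyme for full effect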
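Resorufin fluorescence (ex540/em590), read at 0 and 20 min after diaphorase/resazurin addition, reports the NADH left after a 5 min room-temperature reaction of 2 nM human LDH5 with 0.06 mM NADH and 0.2 mM pyruvate.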
D2 PAM-2 = D2 dopamine receptor (human) potentiation. hit rate 0.34% among 340,000. HEK293 T-REx D2, calcium flux, EC20 dopamine potentiation. potentiation, % at 10 µM. AID 485347;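 active = potentiation over 3 SD above the plate norm, cut at about 30% in these data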; also: 0% is about no effect
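Potentiation of an EC20 dopamine calcium response measured kinetically over 180 s, after a preceding 180 s compound-only read flagging agonists. Cells: inducible Hek293 Trex D2 line, 4000/well, cultured overnight at 30 C before dye loading.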
D2 antag = antagonists of human D2 dopamine receptor; HEK293 TREx D2 cells, calcium flux, dopamine EC80; hit rate 2% among 340,000; P14416; inhibition, % at 10 µM; in the data active = inhibition above about 30%; inactive = below that, where a call was filed; also: 0% is about no effect
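Inhibition of EC80 dopamine-driven calcium flux, recorded kinetically, defines activity here; cells are a tetracycline-induced HEK293 T-REx line expressing force-coupled D2.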
Active calls of the source: *; u = inconclusive; x = no result shown. Shown are actives, neighbours in structure and some others; about 2.1% of the full set was active somewhere.

SMILES	D2 ag-1	D2 PAM-1	D2 ag-2	LDHA block	D2 PAM-2	D2 antag
Cc1ccc(S(=O)(=O)c2cc3ccccc3oc2=O)cc1	-5	-8	-1	-2	1	13
CCOC(=O)N1CCC(N2CCN(S(=O)(=O)CC)CC2)CC1	2	-12	0	-34*	-3	-4
CCc1ccc(NC(=S)NC2CC3CCCC(C2)N3Cc2cccs2)cc1 (stereo not given)	0	-29	1	-6	-25	64*
O=C(CSc1nnc(-c2cccc(S(=O)(=O)N3CCCC3)c2)n1-c1ccccc1)Nc1ccc2c(c1)OCO2	x	x	x	8	x	x
CN(C)c1nc2c(c(=O)n(C)c(=O)n2C)n1CCc1ccccc1	x	x	x	5	x	x
COc1ccc(CN2CCNC(=O)C2CC(=O)NC2CCCC2)c(OC)c1 (stereo not given)	-1	-6	0	-1	107*	-27
OC(COc1ccc(OCC(O)CN(Cc2ccccc2)Cc2ccccc2)cc1)CN(Cc1ccccc1)Cc1ccccc1 (stereo not given)	x	x	x	-1	x	x
CC12CN3CC(C)(CN(C1)C3c1ccc([N+](=O)[O-])o1)C2=O (stereo not given)	-4	0	-4	-5	1	-9
CCn1cc(C(=O)N[C@@H](C)C(=O)OC)c(=O)c2cc3c(cc21)OCO3	-4	-3	1	0	-4	44*
COc1ccccc1NS(=O)(=O)c1ccc(C)c(C(=O)NC2CCN(Cc3ccccc3)CC2)c1	-4	-41	0	-3	-19	77*
CCn1cnc2c1c(=O)n(CC(=O)NCC(C)(C)N1CCOCC1)c(=O)n2Cc1ccccc1	x	x	x	-6	x	x
Cc1ccc(CSc2nc3ccccc3c(=O)n2C)cc1	-1	-6	2	-5	1	34*
CCN(CC)S(=O)(=O)c1cccc(NC(=S)Nc2ccc(C)c(C)c2)c1	x	x	x	-14	x	x
COc1ccc(C(CNC(=O)c2cc3ccccc3o2)N2CCCCC2)cc1 (stereo not given)	-2	-21	0	-5	-20	67*
Cc1c(Br)c([N+](=O)[O-])nn1CC(=O)N1CCCc2ccccc21	-4	-11	0	-2	34*	11
Cc1sc2ncn(CC(=O)NCc3ccccn3)c(=O)c2c1S(=O)(=O)N1CCOCC1	1	-6	0	-12	49*	-2
CCOC(=O)c1cnc2c(Cl)cccc2c1Nc1cccc(C)c1	x	x	x	-1	x	x
CCCNc1c(NC(=O)Nc2ccc(Cl)cc2)c(=O)oc2ccccc12	x	x	x	-6	x	x
COc1cc(/C=N/NC(=S)Nc2cccc(S(=O)(=O)N(C)C)c2)cc(OC)c1O	6	10	-2	1	40*	-7
CC(C)C(=O)N1CCN(C(=O)C2CC(=O)N(c3cccc(C(F)(F)F)c3)C2)CC1 (stereo not given)	x	x	x	-4	x	x
CCOc1cccc(CNC2CC2)c1	x	x	x	-9	x	x
COCC(=O)N1CCN(c2oc(-c3ccc(C)cc3)nc2S(=O)(=O)c2ccc(F)cc2)CC1	x	x	x	-36*	x	x
COC(=O)c1ccc2c(=O)[nH]c(CSc3nnc(-c4cccc(C)c4)n3Cc3ccco3)nc2c1	x	x	x	6	x	x
COc1ccc(CCNC(=O)CN2C(=O)c3ccccc3S2(=O)=O)cc1	-1	-5	0	1	2	34*
CCOC(=O)C1CCN(C2CCN(Cc3nc(-c4ccccc4)no3)CC2)CC1	0	-6	2	-3	1	-2
SMILES	D2 ag-1	D2 PAM-1	D2 ag-2	LDHA block	D2 PAM-2	D2 antag
COc1cc(NC(=S)N2CCN(c3ccccn3)CC2)cc(OC)c1OC	1	-4	x	-1	x	x
Cc1ccc(OCCN(C)Cc2cc(=O)oc3c(C)c(O)ccc23)cc1	x	x	x	6	x	x
COc1ccc(C(=O)C2CCCN(Cc3cn[nH]c3-c3ccc(F)cc3)C2)cc1OC (stereo not given)	2	-19	0	2	4	6
COc1ccc(CNC23CC4CC(CC(C4)C2)C3)c2ccccc12	x	x	x	-5	x	x
O=C(Nc1ccnn1C1CCN(Cc2ccccc2OC(F)F)CC1)c1cccc(F)c1	-3	-32	0	-1	-23	32*
O=C(NCCc1cnc[nH]1)Nc1cccc(C(F)(F)F)c1	-3	-65	0	-7	-10	40*
Cc1nc(-c2cc(C#N)c(=O)[nH]c2C)cs1	0	0	1	-3	0	8
COc1ccc(OC)c(C(=O)COC(=O)Cc2ccc(Cl)cc2)c1	x	x	x	1	x	x
COC(=O)CC(NC(=O)c1ccc2c(c1)OCCCO2)c1ccc(F)cc1 (stereo not given)	x	x	x	6	x	x
Cc1ccc(NC(=O)c2nc3ccccc3nc2N2CCOCC2)cc1Cl	x	x	x	-9	x	x
COc1ccc(OCCCN(C)Cc2ccccc2)cc1	1	-28	0	-4	-8	3
COc1ccccc1N1CCN(/N=C/c2cccc(OC)c2O)CC1	-9	-6	-3	1	-5	59*
CC1=C(C(=O)OCc2ccccc2)C(c2ccccc2Br)NC(=O)N1 (stereo not given)	97*	u	1	-8	1	0
Cc1ccc(COC(=O)c2cccc(S(=O)(=O)N3CCCCCC3)c2)cc1	0	-14	1	-5	12	43*
Cc1cccc(C)c1NC(=O)CN(C)Cc1cc(=O)oc2c(C)c(O)ccc12	x	x	x	-1	x	x
Cn1c(=O)c2c(ncn2CC2OCCO2)n(C)c1=O	-3	-6	1	-1	2	32*
Cc1ccc(C(=O)O/N=C(\N)c2ccccn2)c(Cl)c1	u	91*	0	-1	2	-5
CC1(C)CC(=O)C2=C(C1)C(c1ccco1)Nc1ccc3ccccc3c12 (stereo not given)	x	x	x	-12	x	x
COc1ccccc1NC(=O)NCC(c1ccco1)N1CCCCC1 (stereo not given)	-4	-28	0	-9	-15	39*
CCOC(=O)Nc1ccc2c(c1)nc(CN1CCN(C(C)=O)CC1)n2C	-2	-6	0	11	6	7
CN(C)c1nc2ccccc2c(N)c1-c1ccccc1	0	-15	1	-38*	-12	8
COc1ccc(CCCNC(=O)C2(C)Cc3c(-c4cccc(C(N)=O)c4)ccnc3O2)cc1 (stereo not given)	76*	27	x	-11	x	x
O=C(/C=C/c1ccccc1OC(=O)c1cccs1)c1cc2ccccc2o1	x	x	x	5	x	x
Cn1cc(-c2cc3n(n2)CCCN3C(=O)CCC(=O)NCCCN2CCCC2)c2ccccc21	x	x	x	9	x	x
COc1cccc(C(=O)O/N=C(\N)c2ccccn2)c1	13	55*	1	-1	-2	-8
